# Screening data (PubChem BioAssay)
# Hits are enriched below; roughly 19% of the tested compounds scored in any of these assays.
# HT1080NT lethal = qHTS for induction of synthetic lethality in tumor cells producing 2HG: qHTS for the HT-1080-NT fibrosarcoma cell line; AID 686970, 2013; 360,000 tested, 1.6% active; HT-1080-NT fibrosarcoma viability, CellTiter-Glo ATP luminescence, 48 h; Potency, µM (titrated, usually from 46.1 µM), inactives show top-dose activity, negative = less viability, hits mostly cytotoxic;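 note: NT is the 2HG producing partner of a matched IDH1 knockdown line; 0% = DMSO-treated cells and -100% = media-only wells without cells; nearly all actives have a fitted effect of over 55% in size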
#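 Viability of the 2HG-overproducing fibrosarcoma line after 48 hours of compound exposure at 37 degrees C was determined by luminescence with CellTiter-Glo, and concentration-effect curves were then fitted and categorized.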
# TDP1 cell noCPT = qHTS for Inhibitors of human tyrosyl-DNA phosphodiesterase 1 (TDP1): qHTS in cells in absence of CPT | DT40 Tdp1-/- hTDP1 cells, no CPT, ATP luminescence, 48 h | Potency, µM (series often up to 46.2 µM), for inactives: at the top dose activity change, negative = growth inhibition, actives largely listed as inhibitors | 420,000 tested, 15% active; note: nearly all actives have a fitted effect of over 55% in size
#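 Compound effects on proliferation are scored in DT40 Tdp1-/-;hTDP1 cells in the absence of CPT. ATP levels (CellTiter-Glo luminescence) are recorded after a ≥48 hr, 37 °C incubation.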
# KB-V1 cytotox = qHTS assay for MDR1-selective chemotherapeutics: Primary screen using the drug-selected MDR subline cells KB-V1. 400,000 tested, 3.4% active. Potency, µM (highest dose often 46.1 µM), most hits filed as cytotoxic. KB-V1 MDR cells viability, CellTiter-Glo, 72 h; note: nearly all actives have a fitted effect of over 60% in size
#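 KB-V1 cells (P-gp-expressing MDR subline of KB-3-1) in phenol-red-free DMEM with 10% FBS were exposed to library compounds over a concentration series for 72 h at 37 degrees C. Viability read by CellTiter-Glo luminescence; concentration-effect curves fitted after normalization.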
# HT1080 IDH1KD tx = qHTS for induction of synthetic lethality in tumor cells producing 2HG: qHTS for the HT-1080-IDH1KD cell line | 360,000 tested, 2% active | AID 686971, 2013 | Potency, µM (doses to about 46.1 µM), without a hit: top-dose activity, negative = toxicity, usual class: cytotoxic | HT-1080 IDH1 knockdown viability, ATP luminescence, 48 h;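 note: 0% = DMSO wells and -100% = cell-free medium wells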
#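 CellTiter-Glo luminescence after 48 h compound exposure at 37 degrees C of IDH1-knockdown HT-1080 cells in 5% FBS RPMI. %Activity scaled between DMSO wells and cell-free media wells, with curves fitted and assigned curve classes.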
# KB-3-1 tox = qHTS assay for MDR1-selective chemotherapeutics: Primary screen using the parental adenocarcinoma cell KB-3-1 | Potency, µM (series often up to 46.1 µM), usual class: cytotoxic | KB-3-1 viability, CellTiter-Glo ATP luminescence, 72 h | 400,000 tested, 1.4% active; note: nearly all actives have a fitted effect of over 60% in size
#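 Cytotoxicity measured as CellTiter-Glo luminescence after 72 h at 37 C. Compound titrations were pinned onto drug-naive KB-3-1 parental adenocarcinoma cells grown in DMEM with 10% FBS, and normalized data fitted to concentration-response curves.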
# DT40 TDP1 CPT = qHTS for Inhibitors of human tyrosyl-DNA phosphodiesterase 1 (TDP1): qHTS in cells in presence of CPT; chicken DT40 Tdp1-/-;hTDP1 cells + 20 nM CPT, ATP luminescence, 48 h; Potency, µM (top dose mostly 46.2 µM), inactives show top-dose activity change, negative = growth inhibition, most hits filed as inhibitors; 420,000 tested, 12% active; AID 686979, 2013; note: nearly all actives have a fitted effect of over 55% in size
#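 Chicken DT40 Tdp1-/- cells complemented with human TDP1, 400 cells/well, exposed to compounds plus 20 nM camptothecin for at least 48 h at 37 C; viability read as ATP content by CellTiter-Glo luminescence.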
# * marks the source's active call; other numbers are inactive results; i = inactive; ? = inconclusive; · = no result given; ! = not confirmed by another sample. Calls come from the whole dose curve; as a rule, active = well fitted curve in the direction sought with a large enough effect; inconclusive = small, poorly fitted or top-dose-only effect, or another doubt; inactive = no such curve, though single readings can be large; an effect the other way counts as inactive or inconclusive. Unless noted, % is set by controls: 0 for no effect and ±100 for the full control effect; potency is the fitted concentration of half-maximal effect.
SMILES,HT1080NT lethal,TDP1 cell noCPT,KB-V1 cytotox,HT1080 IDH1KD tx,KB-3-1 tox,DT40 TDP1 CPT
O=C(COc1ccc(F)cc1)NCc1ccc2c(c1)CCN2C(=O)c1ccc(F)cc1,·,-23%,i,·,i,-19%
COc1ccc(NC(=O)NC(C)c2ccc3c(c2)OCO3)c(OC)c1 (centres undefined),1%,-20%,i,1%,i,-3%
CCCOc1ccc2c3c(c(=O)oc2c1OCCC)CCCC3,-11%,?,i,-28%,i,?
Cc1ccc(/C=N/Nc2cn[nH]c(=O)n2)o1,7%,-4%,i,2%,i,0%
COc1cccc(-c2cccc(NC(=O)C3CCN(Cc4cnn(C)c4)CC3)c2)c1,1%,1%,·,4%,·,-1%
CCc1ccc(-n2nc3cc(C)c(NC(=O)c4cccc5ccccc45)cc3n2)cc1,·,?,?,·,i,21µM*
Cc1cccc(Cn2nnc(C(=O)Nc3cc(C)ccc3C)c2N)c1,·,18µM*,?,·,i,29µM*
Cc1cccn2c(Nc3ccccc3)c(-c3ccc(N4CCOCC4)cc3)nc12,·,5.8µM*,i,·,i,?
Cc1ccc(Sc2cc(C(=O)NCCCN(C)C)c3ccccc3n2)cc1,?,?,i,18µM*,i,-11%
CC1CCC(NC(=O)COc2ccc(C(=O)c3ccccc3)cc2)CC1 (centres undefined),-23%,10µM*,?,?,?,?
CCCC(=O)Nc1ccc2c(c1)nc(CCN1CCN(c3ccccn3)CC1)n2C,20%,-12%,i,7%,i,1%
Cc1ccc(CNC(=O)Cc2c(C(=O)O)c(C)cn2C)cc1,·,-2%,?,·,i,2%
CCn1cc(CNC(=O)c2cccc([N+](=O)[O-])c2)cn1,15%,13%,i,16%,i,7%
CCc1ccc(NC(=O)C(CC)n2c(=O)c(-c3ccccc3NC(C)=O)nc3ccccc32)cc1 (centres undefined),·,23µM*,i,·,i,23µM*
Cc1nnc(NC(=O)c2ccc(S(=O)(=O)N(C)Cc3ccccc3)cc2)o1,-24%,23µM*,?,?,i,?
Cc1cc(C)n2nc(SCc3c(F)cccc3Cl)nc2n1,11%,26µM*,?,6%,i,?
COc1cc(/C=C/c2nc(C#N)c(N3CCCCCC3)o2)cc(OC)c1OC,·,16µM*,·,·,·,15µM*
COCCNCCOc1ccc(C)cc1[N+](=O)[O-],4%,0%,i,15%,i,17%
COc1ccc(C)cc1S(=O)(=O)N(CC(=O)Nc1cc([N+](=O)[O-])ccc1C)c1ccc(C)c(C)c1,-8%,10µM*,i,-5%,i,8.2µM*
Cc1ccc2[nH]c(C(=O)N/N=C/c3ccc([N+](=O)[O-])cc3)c(C)c2c1,-11%,4.1µM*,i,-9%,?,3.7µM*
CCN(CC)CCCN=C1N[C@@H](c2cccc(C(F)(F)F)c2)C(C(=O)OC)=C(C)N1CC,?,-86%,i,?,?,?
CCC1CCCCN1C(=O)c1sc2nc(C)nc(N(CC)CC)c2c1C (centres undefined),-7%,16µM*,i,2%,i,?
Cc1cc(=O)oc2cc(NC(=O)C(C)Oc3cccc(Cl)c3)ccc12 (centres undefined),26µM*,?,i,?,i,?
Cc1ccc(NC(=O)c2nc[nH]c2C(=O)N2CCc3ccccc3C2)cc1,10%,-25%,i,15%,i,-25%
Cc1nc(NC(=O)c2ccccc2)sc1C1(C)CC(c2c(Cl)cccc2Cl)=NO1 (centres undefined),-10%,?,i,-14%,?,23µM*
SMILES,HT1080NT lethal,TDP1 cell noCPT,KB-V1 cytotox,HT1080 IDH1KD tx,KB-3-1 tox,DT40 TDP1 CPT
CC1CCN(c2nn3c(=O)c(C(=O)NCCc4ccccc4)cnc3s2)CC1,·,?,i,·,i,9.2µM*
CC(=O)NCc1ccc(C(=O)CCl)cc1,-5%,?,i,?,i,4.1µM*
CCCCCCCCNC(=O)/C(C#N)=C/c1ccccc1[N+](=O)[O-],-19%,?,16µM*,-17%,?,?
CN1CCN(c2ccnc(-c3ccc(N(C)C)cc3)n2)CC1,·,23µM*,·,·,·,23µM*
Cc1cccc(CNC(=O)C(=O)Nc2ccccc2C)c1,·,15%,i,·,i,2%
CCOc1ccc(-c2nnc(SCC(=O)NCc3ccc(C)cc3)nc2-c2ccc(OCC)cc2)cc1,·,13µM*,·,·,·,?
COc1cc(OC)c(NC(=O)c2ccc(-n3cnc4cccnc43)cc2)cc1Cl,·,·,i,·,i,·
CN(C)CCNc1ncnc2c1ncn2[C@H]1CN(Cc2ccncc2)C[C@@H](CO)O1,17%,2%,i,0%,i,0%
COc1cccc2sc(N(CCCN(C)C)C(=O)c3ccc(S(=O)(=O)N4CCc5ccccc5C4)cc3)nc12,?,10µM*,i,?,i,15µM*
Cc1ccccc1/C(N)=N/OC(=O)N1c2ccccc2Sc2ccccc21,-13%,13µM*,i,-23%,i,11µM*
Cn1cccc1C(=O)N1CCC2(CCCN(c3ccccn3)C2)CC1,·,?,·,·,·,-10%
Nc1ccc(-c2nc3nc(N)nc(N)c3nc2-c2ccc(N)cc2)cc1,-8%,-22%,i,-19%,i,-6%
O=C(Nc1ccnn1C1CCN(Cc2ccc(Cl)cc2)CC1)C1CCCC1,4%,-23%,·,1%,·,-19%
COc1ccc(-c2c[n+]3c(n2-c2ccccc2)SCC3)cc1OC,7%,?,i,8%,i,-2%
